# This is a sample that favours compounds with a hit; in the whole collection about 2.7% have one here.
# TCR-CD3 inh = blocks the human TCR-CD3 interaction; TAMRA-labeled TCR probe fluorescence, biochemical; inhibition, % at 9.4 µM; 360,000 tested, 0.37% active; in the data active means inhibition above about 19%;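 further: recombinant mutant TCR 2C K166C tagged with TAMRA read by polarization; 0% = receptor in buffer alone and 100% = receptor with positive control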
# PAFAH1B3 FP inh = blocks human PAF acetylhydrolase 1B catalytic subunit 3; AID 492972; 340,000 tested, 0.28% active; inhibition, % at 3.39 µM; recombinant PAFAH1B3, FP-rhodamine probe, fluorescence polarization;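 active means inhibition above the screen-wide average of all tested compounds plus 3 SD, cut at about 25% in these data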;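 further: 0% = enzyme with DMSO only and 100% = wells lacking PAFAH1B3 protein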
# Target sequence (Q15102 whole entry, looked up): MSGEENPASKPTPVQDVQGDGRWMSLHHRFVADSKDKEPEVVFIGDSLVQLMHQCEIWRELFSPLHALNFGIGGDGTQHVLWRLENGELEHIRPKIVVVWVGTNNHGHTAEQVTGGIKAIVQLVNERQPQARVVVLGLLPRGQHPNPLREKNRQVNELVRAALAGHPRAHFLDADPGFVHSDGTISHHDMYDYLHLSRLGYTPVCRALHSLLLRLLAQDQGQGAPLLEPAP
# PAFAH2 FP inh = PAFAH2 (human) inhibition | inhibition, % at 3.39 µM | recombinant PAFAH2, FP-rhodamine activity probe, fluorescence polarization | 340,000 tested, 0.99% active | AID 492956 | Q99487;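 active means inhibition above the mean over all tested compounds plus 3 SD, cut at about 30% in these data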;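 further: inhibitors block probe labeling of enzyme so polarization drops; 0% = enzyme with DMSO and 100% = wells lacking PAFAH2 protein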
# PAFAH1B2 inh = PAFAH1B2 (human) inhibition. inhibition, % at 3.39 µM. recombinant PAFAH1B2, FP-rhodamine activity probe, fluorescence polarization. 340,000 tested, 1.2% active. P68402;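 active means inhibition above the mean of all tested compounds plus 3 SD, cut at about 24% in these data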;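 further: 0% = enzyme with DMSO and 100% = wells lacking PAFAH1B2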
# Target sequence (P68402 whole entry, looked up): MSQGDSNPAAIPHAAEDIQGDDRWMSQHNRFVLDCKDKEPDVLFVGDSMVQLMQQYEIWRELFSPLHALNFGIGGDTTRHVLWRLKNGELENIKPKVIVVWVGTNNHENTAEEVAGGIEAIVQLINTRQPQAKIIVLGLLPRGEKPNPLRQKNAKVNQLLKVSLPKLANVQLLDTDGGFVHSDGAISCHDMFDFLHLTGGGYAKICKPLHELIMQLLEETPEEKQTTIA
# pPAFAH FP inh = pPAFAH (human) enzyme inhibition | Q13093 | 330,000 tested, 1.5% active | inhibition, % at 3.39 µM | recombinant pPAFAH, FP-rhodamine probe fluorescence polarization;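 active means inhibition above the mean inhibition across the screen plus 3 SD, cut at about 25% in these data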;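 further: inhibitors block binding of the rhodamine activity-based probe so polarization drops; 0% = enzyme with DMSO and 100% = wells lacking pPAFAH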
# Starred values were filed as active, the others as inactive; / = no result given.
SMILES,TCR-CD3 inh,PAFAH1B3 FP inh,PAFAH2 FP inh,PAFAH1B2 inh,pPAFAH FP inh
COc1cccc(-c2ncc3ccccc3c2COC(=O)CCC(=O)O)c1,-8,-4,2,5,-1
COc1ccc(OCC(=O)Nc2ccc3c(c2)nc(CCn2ccccc2=O)n3C)cc1,-3,6,-1,3,7
COc1cccc(N2CCN(C(=O)CCNS(=O)(=O)c3ccc(F)c(F)c3)CC2)c1,4,2,5,-1,29*
c1ccc(CSc2nnc3c(n2)OC(c2ccco2)Nc2ccccc2-3)cc1 (stereo not given),/,0,23,6,26*
O=C(O)c1cccc(-c2ccc(/C=c3/sc4nc5ccccc5n4c3=O)o2)c1,15,26*,21,15,26*
NS(=O)(=O)c1cc(C(=O)O)cc(N2CCCC2)c1Oc1ccccc1,9,-2,-2,29*,0
O=C(N/N=C/c1cc(Br)c(O)c(Br)c1)C1CC1,-1,0,-8,9,14
COC(=O)C1=CN(c2cccc(C)c2)C=C(C(=O)OC)C1c1cc(OC)c(O)c([N+](=O)[O-])c1,9,11,7,16,29*
CCOc1ccc2nc(SCC(=O)NCc3ccccc3OC)[nH]c2c1,4,10,-3,5,8
COC(=O)C1=C(C)N(Cc2ccc(C(F)(F)F)cc2)C(=NCc2ccc3c(c2)OCO3)NC1c1ccccc1 (stereo not given),1,/,/,/,/
COC(C/C=C\C(=O)COCc1ccccc1)OC,/,/,/,/,25*
O=[N+]([O-])c1cc(S(=O)(=O)Nc2ccccc2)ccc1N1CCN(c2ccc(O)cc2)CC1,2,12,7,0,30*
COc1ccc(NS(=O)(=O)c2cccc(C(=O)NN=Cc3ccc(OC)cc3OC)c2)cc1,-4,15,-10,6,15
CCOC(=O)C1C(C(=O)OCC)C1(c1ccccc1)c1ccccc1 (stereo not given),5,8,-6,29*,3
CCOC(=O)c1c(N)sc2c1CCC1C(=O)N(C3CCCCC3)C(=O)C21 (stereo not given),-12,2,11,4,34*
COC(=O)[C@]1(C)N[C@H](c2ccc(-c3ccc(Cl)c(Cl)c3)c(OC)c2)[C@@H]2C(=O)N(C)C(=O)[C@@H]21,8,1,0,1,30*
Nc1ccc2oc(-c3ccccc3Cl)cc(=O)c2c1O,-2,6,4,8,28*
O=C(COC(=O)C1CC2C=CC1C2)Nc1ccccc1F (stereo not given),-8,3,34*,-1,24
O=C(Nc1ccccc1Cl)ON=C1c2ccccc2-c2ccccc21,/,26*,-1,3,-5
COc1ccc(NC(=S)N2CCN(c3ncccn3)CC2)c(OC)c1,1,2,6,-1,-2
Cc1cccc(C)c1NC(=O)C1c2ccccc2OCC(=O)N1Cc1cccnc1 (stereo not given),4,/,/,/,/
O=C(Cn1cc(SCc2ccc(Cl)cc2)c2ccccc21)N1CCOCC1,-3,0,-1,25*,7
CCc1cccc(Nc2cc(C)n(-c3cccc(CC)c3)c(=O)c2)c1,3,/,/,/,/
CCC(Sc1nc(-c2cccc(OC)c2)c(C#N)c(=O)[nH]1)C(=O)Nc1nnc(C(C)C)s1 (stereo not given),-8,-4,0,35*,0
CCCCCCCCN1[C@@H](CC(=O)O)c2cc(C(F)(F)F)ccc2S1(=O)=O,-3,10,7,27*,8
SMILES,TCR-CD3 inh,PAFAH1B3 FP inh,PAFAH2 FP inh,PAFAH1B2 inh,pPAFAH FP inh
Cc1noc(C)c1COc1ccccc1C(=O)NC(C)c1ccc(Cl)cc1 (stereo not given),0,9,0,32*,-4
COc1ccccc1/C=c1\sc2nc(-c3ccco3)nn2c1=O,/,3,17,6,25*
Cc1cc(NC(=O)NC(=O)c2ccccc2F)no1,1,3,-7,2,2
CCCCCCCCCCCCCCCC[n+]1cccc(C(=O)N(CC)CC)c1,0,2,-5,3,32*
CCc1ccc(NC(=O)NNC(=O)c2cc3ccccc3cc2O)cc1,18,13,-19,8,33*
Cc1ccc(S(=O)(=O)Nc2nc(C)c(C(=O)NNS(=O)(=O)c3ccccc3)s2)cc1,3,9,12,29*,7
O=C1NC[C@@H](c2ccccc2)OC(=O)[C@H](Cc2ccc(F)cc2)C/C=C\C[C@H]1CC(=O)N(CCO)Cc1ccccc1,4,7,5,29*,-1
CCOC(=O)c1cccc(S(=O)(=O)N2CCOCC2)c1,5,7,-4,1,-1
CCOc1ccc(C(=O)OCC(=O)N2CCOCC2)cc1OCC,5,4,7,2,9
Nc1c(C(=O)NCc2ccccc2)sc2nc(N3CCOCC3)c3c(c12)CCCC3,-3,-9,6,4,27*
O=C(Nc1ccc(F)cc1F)Nc1csc2ccccc12,-5,/,/,/,8
Nc1ccc(C(=O)N/N=C/c2cn(Cc3ccccc3F)c3ccccc23)cc1,2,8,-1,9,/
Cc1ccc(SCC(=O)N=C2NC(=O)CS2)cc1,2,-1,-1,26*,6
CN1C(=O)C(C)(C)c2cc(S(=O)(=O)NCCc3ccc(Cl)cc3)ccc21,-7,3,5,24*,30*
COc1ccc(Sc2ccc(/C=C3\C(=O)NN(c4ccccc4)C3=O)o2)cc1,5,15,34*,42*,29*
O=C(O)CC/C(=C\c1ccc(N2CCCC2)c([N+](=O)[O-])c1)c1nc2ccccc2s1,-8,9,17,103*,16
COc1cc(/C=N/NC(=O)c2cc(C34CC5CC(CC(C5)C3)C4)[nH]n2)ccc1O,-12,13,16,30*,10
COCCN(C(=O)COC(=O)CCn1c(C)csc1=O)c1c(N)n(Cc2ccccc2)c(=O)[nH]c1=O,7,1,-4,4,-3
CC1CCCCC1NC(=O)c1ccc(S(=O)(=O)N2CCCC2)cc1 (stereo not given),0,8,-2,2,3
Cc1ccc(NC(=O)c2cc(-c3ccco3)nc3ccccc23)cc1S(=O)(=O)N1CCOCC1,-6,0,-8,-6,27*
COCCCNC(=S)Nc1ccc(S(=O)(=O)Nc2cc(OC)nc(OC)n2)cc1,2,3,-2,-2,1
O=C(COC(=O)c1ccc2[nH]c3c(c2c1)CCCC3)Nc1ccc(Cl)cc1Cl,10,4,25,-2,5
COC(=O)c1sccc1NC(=O)CC1C(=O)NCCN1C(=O)Nc1ccc(OCc2ccccc2)cc1 (stereo not given),3,4,1,61*,5
Cc1cccc2sc(NNC(=O)c3cc(=O)c4ccccc4o3)nc12,-1,12,8,5,27*
Cc1nn(-c2ccccc2)c(N)c1-c1ccccc1,-2,-1,-8,5,1
Nn1c(C2CCC2)nc2cc(Cl)ccc2c1=O,-5,1,-1,5,-10
NS(=O)(=O)c1ccc(CCNc2ncnc3c2c(-c2ccccc2)cn3-c2ccc(F)cc2)cc1,5,4,10,2,27*

# Compound activity from PubChem BioAssay.
